Source: PubChem BioAssay (EPA / NIEHS)
Inconclusive results are not listed. The source made the active and inactive calls. Rule for the calls, unless noted: active = hit-call score of the fitted dose curve at least 0.9, where 1 is the maximum; inactive = score below 0.9.

Experiments:
[1] = read-out: Macrophage colony-stimulating factor (MCSF), CSF1 (gene 1435); assay: BSK_LPS_MCSF: BioMAP Diversity Plus: LPS Assay for Macrophage colony-stimulating factor (MCSF) Biomarker Activity (AID 2283083); details: primary human HUVEC with PBMC; actives raise or lower the signal
How it was run: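 HUVEC–PBMC co-culture, M-CSF measured by ELISA 24 h after chemical dosing. Fitted in both directions relative to DMSO as negative control; overt cytotoxicity assessed by SRB total-protein staining in parallel cultures.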

[2] = read-out: Tissue Factor, F3 (gene 2152); assay: BSK_LPS_TissueFactor: BioMAP Diversity Plus: LPS Assay for Tissue Factor Biomarker Activity (AID 2283084); details: primary human HUVEC with PBMC; actives raise or lower the signal
How it was run: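 Human umbilical vein endothelial cells co-cultured with PBMC were dosed with compound. Cell-surface CD142 was measured by ELISA 24 h later. Activity was fitted bidirectionally against DMSO, with SRB total-protein staining in parallel cultures for cytotoxicity.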

[3] = read-out: Tumor necrosis factor (Homo sapiens) (UniProt P01375); assay: BSK_LPS_TNFa: BioMAP Diversity Plus: LPS Assay for Tumour Necrosis Factor alpha (TNFa) Biomarker Activity (AID 2283085); details: primary human HUVEC with PBMC; actives raise or lower the signal
How it was run: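 Human umbilical vein endothelial cells co-cultured with PBMC were exposed to test chemical and TNFa measured by ELISA 24 h after dosing. Bidirectional curve fitting was done relative to DMSO as negative control and baseline.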

[4] = read-out: Vascular cell adhesion molecule 1 (VCAM1), VCAM1 (gene 7412); assay: BSK_LPS_VCAM1: BioMAP Diversity Plus: LPS Assay for Vascular cell adhesion molecule 1 (VCAM1) Biomarker Activity (AID 2283086); details: primary human HUVEC with PBMC; actives raise or lower the signal
How it was run: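 Human umbilical vein endothelial cells co-cultured with peripheral blood mononuclear cells under LPS stimulation were exposed to test chemical for 24 h. VCAM-1 levels were then measured by ELISA, with bidirectional curve fitting relative to DMSO as negative control and baseline.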

CD38, CD38 (gene 952) = assay: BSK_SAg_CD38: BioMAP Diversity Plus: SAg Assay for CD38 Biomarker Activity (AID 2283087); details: primary human HUVEC with PBMC; actives raise or lower the signal
How it was run: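 Fluorescence ELISA of cell-surface CD38 served as the read-out, with either increase or decrease fitted against DMSO controls. Cells were a human umbilical vein endothelium plus PBMC co-culture under SEB/TSST-1 stimulation, measured 24 h after dosing.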

CD40, CD40 (gene 958) = assay: BSK_SAg_CD40: BioMAP Diversity Plus: SAg Assay for CD40 Biomarker Activity (AID 2283088); details: primary human HUVEC with PBMC; actives raise or lower the signal
How it was run: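 HUVEC plus PBMC co-culture, superantigen-activated, with CD40 read by ELISA 24 h after dosing. Curves fitted in both directions against DMSO. Overt cytotoxicity checked by parallel SRB total-protein staining.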

CD69, CD69 (gene 969) = assay: BSK_SAg_CD69: BioMAP Diversity Plus: SAg Assay for CD69 Biomarker Activity (AID 2283089); details: primary human HUVEC with PBMC; actives raise or lower the signal;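 for AC50: cell surface CD69 protein quantified by ELISA with fluorescence detection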
How it was run: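 Primary human vascular co-culture (umbilical vein endothelium with peripheral blood mononuclear cells) exposed to test chemical for 24 h. CD69 levels quantified by fluorescence ELISA; DMSO served as negative control for bidirectional fitting.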

[5] = read-out: Monocyte Chemoattractant Protein-1 (MCP1), CCL2 (gene 6347); assay: BSK_SAg_MCP1: BioMAP Diversity Plus: SAg Assay for Monocyte Chemoattractant Protein-1 (MCP1) Biomarker Activity (AID 2283090); details: primary human HUVEC with PBMC; actives raise or lower the signal
How it was run: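 MCP-1 levels in the endothelial–PBMC SAg co-culture were quantified by ELISA at 24 h post-dosing; both increases and decreases versus DMSO scored. Cytotoxicity monitored by SRB total protein in parallel cultures.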

[6] = read-out: E-selectin (Homo sapiens) (UniProt P16581); assay: BSK_SAg_Eselectin: BioMAP Diversity Plus: SAg Assay for Eselectin Biomarker Activity (AID 2283091); details: primary human HUVEC with PBMC; actives raise or lower the signal
How it was run: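 Human umbilical vein endothelial cells co-cultured with peripheral blood mononuclear cells, SAg system. E-selectin is measured by ELISA 24 h after dosing and fitted bidirectionally against DMSO. Cytotoxicity is checked by SRB staining of parallel cultures.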

[7] = read-out: Monokine induced gamma interferon (MIG), CXCL9 (gene 4283); assay: BSK_SAg_MIG: BioMAP Diversity Plus: SAg Assay for Monokine induced gamma interferon (MIG) Biomarker Activity (AID 2283092); details: primary human HUVEC with PBMC; actives raise or lower the signal
How it was run: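 Endothelial cells and PBMC were co-cultured, exposed to test chemicals, and sampled 24 h later. MIG was measured by ELISA, and responses were fitted in both directions relative to DMSO.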

[8] = BSK_SAg_PBMCCytotoxicity: PBMC Cytotoxicity Assessment in the BioMAP Diversity Plus: SAg Assay (AID 2283093); details: primary human HUVEC with PBMC;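 note: PBMC viability measured as Alamar Blue reduction fluorescence at 546/580 nm; fitted both ways against DMSO so a hit may be loss or gain of signal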;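 for AC50: PBMC superantigen activated with SEB plus TSST-1 one hour after compound addition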
How it was run: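 HUVEC/PBMC co-culture; PBMC exposed to chemical 1 h before SEB and TSST-1 activation (20 ng/mL each), incubated 90 h, then Alamar Blue 6 h, fluorescence 546/580 nm. Bidirectional fit versus DMSO baseline.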

[9] = read-out: Interleukin-8 (IL8), CXCL8 (gene 3576); assay: BSK_SAg_IL8: BioMAP Diversity Plus: SAg Assay for Interleukin-8 (IL8) Biomarker Activity (AID 2283094); details: primary human HUVEC with PBMC; actives raise or lower the signal
How it was run: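 Human umbilical vein endothelial cells co-cultured with peripheral blood mononuclear cells; IL-8 measured by ELISA 24 h after chemical dosing. Bidirectional concentration-response fitting used DMSO as negative control and activity baseline.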

[10] = BSK_SAg_Proliferation: Cell Proliferation Assessment in the BioMAP Diversity Plus: SAg Assay (AID 2283095); details: primary human HUVEC with PBMC;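 note: relative cell number as total protein by SRB absorbance in sub-confluent culture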
How it was run: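 Human umbilical vein endothelial cells co-cultured with peripheral blood mononuclear cells; total protein measured by sulforhodamine B staining (0.1% SRB after 10% TCA fixation), absorbance at 560 nm, at 96 h. Bidirectional fit against DMSO baseline.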

[11] = BSK_SAg_SRB: Viability Assessment in the BioMAP Diversity Plus: SAg Assay (AID 2283096); details: primary human HUVEC with PBMC;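 note: cells read one day after compound addition; hits may be either gain or loss of signal compared with DMSO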
How it was run: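 Human umbilical vein endothelial cells co-cultured with PBMC, read 24 h after compound dosing. Total protein measured by sulforhodamine B staining (0.1% SRB after 10% TCA fixation, absorbance 560 nm); bidirectional fit versus DMSO baseline.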

[12] = BSK_LPS_PGE2: BioMAP Diversity Plus: LPS Assay for Prostaglandin E2 (PGE2) Biomarker Activity (AID 2283082); details: primary human HUVEC with PBMC; actives raise or lower the signal
How it was run: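 HUVEC plus PBMC co-culture stimulated with LPS; secreted PGE2 quantified by ELISA 24 h after chemical dosing. Activity fitted bidirectionally against DMSO as negative control and baseline; parallel SRB total-protein staining served as cytotoxicity check.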

[13] = biological target: human CYP19A1, CYP19A1 (gene 1588) (UniProt P11511); assay: NVS_ADME_hCYP19A1: NovaScreen (NVS) CYP450-related Enzyme Activity (ADME) Assay for human CYP19A1 (AID 2283098; active = hit-call score of the fitted dose curve at least 0.9, where 1 is the maximum)
Chain of human CYP19A1, CYP19A1 (gene 1588) (P11511 whole entry, looked up): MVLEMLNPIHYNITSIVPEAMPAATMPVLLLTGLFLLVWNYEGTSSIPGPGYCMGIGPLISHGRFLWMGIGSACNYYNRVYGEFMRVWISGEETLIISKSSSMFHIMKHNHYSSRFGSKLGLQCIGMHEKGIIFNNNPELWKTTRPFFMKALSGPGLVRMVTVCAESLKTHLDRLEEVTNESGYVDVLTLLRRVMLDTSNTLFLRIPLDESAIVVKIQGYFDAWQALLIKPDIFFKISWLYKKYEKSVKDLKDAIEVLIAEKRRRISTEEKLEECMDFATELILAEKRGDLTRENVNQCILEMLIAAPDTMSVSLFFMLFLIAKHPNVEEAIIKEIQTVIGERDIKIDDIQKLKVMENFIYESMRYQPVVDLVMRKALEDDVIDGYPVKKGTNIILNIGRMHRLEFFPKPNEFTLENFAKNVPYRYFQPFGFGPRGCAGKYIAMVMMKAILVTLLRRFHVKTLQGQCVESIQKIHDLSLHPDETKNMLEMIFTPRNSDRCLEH
How it was run: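 Recombinant enzyme in a cell-free format, read 0.5 h after dosing by fluorescence from a fluorogenic substrate. Loss of signal was fitted against acetonitrile as baseline. Primary screen in duplicate at 10 uM, actives then tested in concentration series.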

[14] = biological target: Cytochrome P450 2C19 (Homo sapiens) (UniProt P33261); assay: NVS_ADME_hCYP2C19: NovaScreen (NVS) CYP450-related Enzyme Activity (ADME) Assay for human CYP2C19 (AID 2283113; active = hit-call score of the fitted dose curve at least 0.9, where 1 is the maximum)
How it was run: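 Cell-free recombinant human CYP2C19 from insect cells, fluorescent substrate; activity read by fluorescence intensity 1 h after dosing. Primary screen in duplicate at 10 uM; actives retested in concentration series. Signal loss versus acetonitrile negative control.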

Measured: AC50

Chain of E-selectin (Homo sapiens) (P16581 whole entry, looked up): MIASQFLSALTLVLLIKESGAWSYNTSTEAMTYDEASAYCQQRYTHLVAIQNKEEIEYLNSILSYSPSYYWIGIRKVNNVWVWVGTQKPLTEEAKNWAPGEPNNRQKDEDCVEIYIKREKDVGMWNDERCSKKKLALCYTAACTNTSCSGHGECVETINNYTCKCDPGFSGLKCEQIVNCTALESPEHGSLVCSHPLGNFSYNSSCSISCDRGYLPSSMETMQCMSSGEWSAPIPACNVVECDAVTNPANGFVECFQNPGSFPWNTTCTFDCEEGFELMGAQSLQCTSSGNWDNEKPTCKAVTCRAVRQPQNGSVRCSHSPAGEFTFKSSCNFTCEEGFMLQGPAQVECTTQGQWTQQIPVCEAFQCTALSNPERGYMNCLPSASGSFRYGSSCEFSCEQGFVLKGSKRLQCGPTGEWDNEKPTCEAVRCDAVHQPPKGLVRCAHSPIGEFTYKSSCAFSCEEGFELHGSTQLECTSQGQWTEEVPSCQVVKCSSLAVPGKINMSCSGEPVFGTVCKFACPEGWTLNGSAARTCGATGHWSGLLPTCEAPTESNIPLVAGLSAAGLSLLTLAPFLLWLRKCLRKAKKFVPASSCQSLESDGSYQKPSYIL
Chain of Tumor necrosis factor (Homo sapiens) (P01375 whole entry, looked up): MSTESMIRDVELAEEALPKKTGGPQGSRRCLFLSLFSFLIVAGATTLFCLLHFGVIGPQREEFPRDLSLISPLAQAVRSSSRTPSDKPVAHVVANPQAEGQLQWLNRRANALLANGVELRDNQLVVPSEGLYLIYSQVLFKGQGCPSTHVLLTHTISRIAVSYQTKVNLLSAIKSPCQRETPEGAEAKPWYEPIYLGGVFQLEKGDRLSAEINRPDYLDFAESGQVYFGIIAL

Nc1cc([N+](=O)[O-])ccc1Cl
not listed: [12] | [13] | [14]
inactive: all other assays above

O=[N+]([O-])c1cc(C(F)(F)F)ccc1Cl
not listed: [12] | [13] | [14]
inactive: all other assays above

NCCNCCN
not listed: [4] | [13] | [14]
inactive: all other assays above

O=C(O)c1cn(C2CC2)c2cc(N3CCNCC3)c(F)cc2c1=O
not listed: [1] | [4] | [12] | [13] | [14]
inactive: all other assays above

CCCCCCCCCCCCCOS(=O)(=O)O
inactive: [13]

c1ccc2sc(SN(C3CCCCC3)C3CCCCC3)nc2c1
active: [1] 5.57 µM | [3] 5.77 µM | CD38, CD38 (gene 952) 7.65 µM | CD40, CD40 (gene 958) 7.96 µM | CD69, CD69 (gene 969) 5.79 µM | [8] 5.28 µM | [9] 3.23 µM | [10] 11.4 µM | [11] 11.4 µM
inactive: [2] | [5] | [6] | [7] | [14]

CCCCC(CC)COCCC#N (configuration not stated)
active: [9] 0.0801 µM
not listed: [4] | [12] | [13] | [14]
inactive: all other assays above
